Assay results: PubChem BioAssay (EPA / NIEHS)
“And” between values parts separate entries of the source, which are not always exact repeats. Identical values can stand only once. Records with an inconclusive call do not appear. Some compounds were tested as several samples or in several runs, with calls that do not always agree. The source made the active and inactive calls. Rule for the calls, unless noted: active = hit-call score of the fitted dose curve at least 0.9, where 1 is the maximum; inconclusive = response in the unintended direction; inactive = score below 0.9.

Assays:
[1] = target: Agonist Androgen Response Element (ARE), AR (gene 367) (UniProt P10275); experiment: OT_AR_ARELUC_AG_1440: Odyssey Thera (OT) 24-hour CHO-K1 Luciferase Assay for Agonist Androgen Response Element (ARE) (AID 2283379)
In short: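 Luminescence increase above DMSO, read after a 24 h compound treatment of CHO-K1 cells expressing an androgen response element luciferase reporter, gives the single primary endpoint; concentration-response fitting used the positive direction.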

[2] = target: Estrogen receptor (Homo sapiens) (UniProt P03372); experiment: OT_ERa_GFPERaERE_0120: Odyssey Thera (OT) 2-hour HeLa Transcription Induction Assay for Estrogen Receptor (AID 2283382)
In short: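 Fluorescence microscopy read-out: inducible fluorescent protein reporter in HeLa cells, imaged 2 h post-dose. Signal increase over DMSO negative control fitted as single primary endpoint via high content image analysis.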

[3] = target: Bile acid receptor (Homo sapiens) (UniProt Q96RI1); experiment: OT_FXR_FXRSRC1_0480: Odyssey Thera (OT) 8-hour HEK293T Protein-Complementation Assay for Farnesoid X receptor/SRC-1 Co-activator (AID 2283383)
In short: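 Fluorescence intensity read-out, 8 h post-dose, HEK293T protein-fragment complementation; FXR bait and SRC-1 prey each linked to reporter fragments. Activity scored as signal increase over DMSO negative control.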

[4] = target: Bile acid receptor (Homo sapiens) (UniProt Q96RI1); experiment: OT_FXR_FXRSRC1_1440: Odyssey Thera (OT) 24-hour HEK293T Protein-Complementation Assay for Farnesoid X receptor/SRC-1 Co-activator (AID 2283384)
In short: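 Fluorescence readout, 24 h post-dose, HEK293T; FXR and SRC-1 fused to complementary reporter fragments, association reconstitutes signal. Positive-direction fit vs DMSO baseline.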

[5] = target: Retinoic acid receptor RXR-alpha (Homo sapiens) (UniProt P19793); experiment: OT_NURR1_NURR1RXRa_0480: Odyssey Thera (OT) 8-hour HEK293T Protein Complementation Assay for Nurr1/retinoid X receptor (RXR) (AID 2283385)
In short: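 Read-out: fluorescence from protein-fragment complementation between Nurr1 and RXRα in human HEK293T cells, 8 h after dosing. DMSO served as negative control; increased signal counted as activity.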

[6] = target: Retinoic acid receptor RXR-alpha (Homo sapiens) (UniProt P19793); experiment: OT_NURR1_NURR1RXRa_1440: Odyssey Thera (OT) 24-hour HEK293T Protein Complementation Assay for Nurr1/retinoid X receptor (RXR) (AID 2283386)
In short: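 Fluorescence PCA read-out; HEK293T; 24 h post-dose; bait/prey fused to reporter fragments; gain-of-signal fit vs DMSO negative control.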

[7] = target: Peroxisome proliferator-activated receptor gamma (Homo sapiens) (UniProt P37231); experiment: OT_PPARg_PPARgSRC1_0480: Odyssey Thera (OT) 8-hour Protein-Complementation Assay for Peroxisome Proliferator-activated Receptor Gamma / SRC-1 Co-activator (AID 2283387);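 note: nuclear to cytoplasmic split Venus YFP fluorescence ratio reporting PPARg SRC-1 interaction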
In short: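 Protein-fragment complementation in HEK293T: Venus YFP halves (residues 1-158, 159-239, mutated to IFP1/IFP2) fused to PPARg/SRC-1. 8 h exposure; N/C ratio at 488 nm; DMSO negative control.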

[8] = target: Peroxisome proliferator-activated receptor gamma (Homo sapiens) (UniProt P37231); experiment: OT_PPARg_PPARgSRC1_1440: Odyssey Thera (OT) 24-hour Protein-Complementation Assay for Peroxisome Proliferator-activated Receptor Gamma/ SRC-1 Co-activator (AID 2283388);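 note: nuclear to cytoplasmic ratio of reconstituted Venus YFP fluorescence in fixed imaged cells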
In short: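 Readout: nuclear-to-cytoplasmic 488 nm fluorescence ratio, ≥350 cells per image, 8 images per well, after 24 h compound exposure of HEK293T expressing PPARg/SRC-1 split-YFP fusions. Activity fitted in positive direction against DMSO.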

[9] = read-out: Tumor necrosis factor receptor superfamily member 6 (Homo sapiens) (UniProt P25445); experiment: LTEA_HepaRG_FAS: Life Technologies and Expression Analysis (LTEA) Assay for Fas cell surface death receptor (FAS) using HepaRG (AID 2283447; active = hit-call score of the fitted dose curve at least 0.9, where 1 is the maximum; inactive = score below 0.9); conditions: mRNA level, 48 h; actives raise or lower the signal
In short: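 Differentiated human HepaRG cells, pre-cultured 48 h, were exposed in duplicate for 48 h to 8-point half-log concentrations (top 100 uM, 0.5% DMSO) in serum-free induction medium; FAS mRNA measured by qRT-PCR, normalized to ACTB/GAPDH/POLR2A, bidirectional fit versus DMSO.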

[10] = target: Estrogen receptor beta (Homo sapiens) (UniProt Q92731); experiment: OT_ER_ERbERb_1440: Odyssey Thera (OT) 24-hour HEK293T Protein-Complementation Assay for Estrogen Receptor-beta/-beta Homodimer (AID 2283380);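 note: fluorescence gain from ER beta LBD homodimer complementation read by laser scanning cytometry; scored as signal increase over DMSO baseline for both agonists and antagonists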
In short: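 HEK293T cells stably expressing human ER-beta LBD (aa 310-547) PCA homodimer pair, dosed 24 h; formaldehyde-fixed, Draq5-stained. Readout: increase in nuclear (agonist) or nuclear plus cytoplasmic (antagonist) fluorescence intensity versus DMSO, gain-of-signal fitting.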

[11] = target: Estrogen receptor (Homo sapiens) (UniProt P03372); experiment: OT_ERa_GFPERaERE_0480: Odyssey Thera (OT) 8-hour HeLa Transcription Induction Assay for Estrogen Receptor (AID 2283381; active = hit-call score of the fitted dose curve at least 0.9, where 1 is the maximum; inactive = score below 0.9)
In short: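 GFP-ERE reporter, HeLa, 8 h exposure. Readout: fluorescence microscopy, high-content image analysis. Fit direction positive vs DMSO negative control.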

[12] = target: mouse Estrogen Receptor alpha (Era), Esr1 (gene 13982) (UniProt P19785); experiment: NVS_NR_mERa: NovaScreen (NVS) Nuclear Receptor Binding Assay for mouse Estrogen Receptor alpha (Era) (AID 2283378);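 note: hit means loss of bound radioligand signal relative to DMSO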
In short: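 Filter scintillation counts of bound radioligand, measured 18 h post-dose, gave the readout; decreased signal relative to DMSO controls indicated displacement from mouse Era. Primary screen ran in duplicate at 25 uM; active chemicals were retested across concentrations.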

Measured: AC50

Sequence of Agonist Androgen Response Element (ARE), AR (gene 367) (P10275 whole entry, looked up): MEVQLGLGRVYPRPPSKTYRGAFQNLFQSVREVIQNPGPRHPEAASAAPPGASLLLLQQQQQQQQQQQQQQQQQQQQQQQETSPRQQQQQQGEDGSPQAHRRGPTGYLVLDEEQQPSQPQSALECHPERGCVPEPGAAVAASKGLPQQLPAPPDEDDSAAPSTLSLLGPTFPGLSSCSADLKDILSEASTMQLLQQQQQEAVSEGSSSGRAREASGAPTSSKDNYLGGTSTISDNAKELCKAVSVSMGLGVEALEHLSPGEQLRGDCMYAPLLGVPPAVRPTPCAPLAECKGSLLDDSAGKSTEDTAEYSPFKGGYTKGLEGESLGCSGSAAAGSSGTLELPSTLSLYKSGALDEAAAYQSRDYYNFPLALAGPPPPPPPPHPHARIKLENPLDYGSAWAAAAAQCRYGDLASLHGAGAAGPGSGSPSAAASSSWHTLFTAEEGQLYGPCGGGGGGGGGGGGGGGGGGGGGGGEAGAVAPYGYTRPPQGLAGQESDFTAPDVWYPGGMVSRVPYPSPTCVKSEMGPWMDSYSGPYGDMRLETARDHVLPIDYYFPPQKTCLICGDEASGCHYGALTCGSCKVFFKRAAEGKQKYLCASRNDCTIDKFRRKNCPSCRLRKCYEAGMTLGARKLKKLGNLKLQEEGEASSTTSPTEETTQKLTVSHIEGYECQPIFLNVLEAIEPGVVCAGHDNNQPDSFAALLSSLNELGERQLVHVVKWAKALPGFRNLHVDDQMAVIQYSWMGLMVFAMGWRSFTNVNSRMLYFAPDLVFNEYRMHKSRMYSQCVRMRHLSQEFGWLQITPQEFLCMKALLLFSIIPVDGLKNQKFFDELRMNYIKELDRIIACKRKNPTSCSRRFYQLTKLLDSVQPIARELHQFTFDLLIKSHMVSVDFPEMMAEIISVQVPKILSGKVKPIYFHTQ
Sequence of Retinoic acid receptor RXR-alpha (Homo sapiens) (P19793 whole entry, looked up, the tested form may be a part): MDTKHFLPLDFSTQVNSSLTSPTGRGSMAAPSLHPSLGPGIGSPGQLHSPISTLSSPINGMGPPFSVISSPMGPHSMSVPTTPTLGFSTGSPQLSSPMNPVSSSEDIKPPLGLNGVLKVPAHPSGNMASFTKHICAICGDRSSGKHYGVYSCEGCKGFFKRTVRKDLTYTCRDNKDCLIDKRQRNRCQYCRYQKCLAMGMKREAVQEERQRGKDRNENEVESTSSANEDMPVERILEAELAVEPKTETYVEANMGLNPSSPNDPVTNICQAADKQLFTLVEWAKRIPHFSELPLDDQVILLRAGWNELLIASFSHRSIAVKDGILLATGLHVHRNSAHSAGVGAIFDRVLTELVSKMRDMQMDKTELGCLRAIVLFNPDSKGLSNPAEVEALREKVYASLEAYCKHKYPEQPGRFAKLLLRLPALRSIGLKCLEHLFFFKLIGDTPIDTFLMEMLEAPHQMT
Sequence of Estrogen receptor beta (Homo sapiens) (Q92731 whole entry, looked up, the tested form may be a part): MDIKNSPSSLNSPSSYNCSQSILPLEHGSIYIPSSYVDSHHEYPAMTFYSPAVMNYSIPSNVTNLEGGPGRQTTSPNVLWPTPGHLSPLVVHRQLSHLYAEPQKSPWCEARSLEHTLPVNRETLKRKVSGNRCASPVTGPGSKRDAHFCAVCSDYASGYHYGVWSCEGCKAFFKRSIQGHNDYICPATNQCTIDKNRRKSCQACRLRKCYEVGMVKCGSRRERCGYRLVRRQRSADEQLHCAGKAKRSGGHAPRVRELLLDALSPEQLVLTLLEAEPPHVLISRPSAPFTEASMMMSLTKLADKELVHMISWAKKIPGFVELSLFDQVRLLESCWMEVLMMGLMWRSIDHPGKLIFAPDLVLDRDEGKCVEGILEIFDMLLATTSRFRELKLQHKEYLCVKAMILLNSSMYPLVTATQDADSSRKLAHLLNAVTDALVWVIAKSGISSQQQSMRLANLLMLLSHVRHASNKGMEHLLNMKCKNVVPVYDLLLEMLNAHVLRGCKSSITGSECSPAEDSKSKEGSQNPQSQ
Sequence of Estrogen receptor (Homo sapiens) (P03372 whole entry, looked up): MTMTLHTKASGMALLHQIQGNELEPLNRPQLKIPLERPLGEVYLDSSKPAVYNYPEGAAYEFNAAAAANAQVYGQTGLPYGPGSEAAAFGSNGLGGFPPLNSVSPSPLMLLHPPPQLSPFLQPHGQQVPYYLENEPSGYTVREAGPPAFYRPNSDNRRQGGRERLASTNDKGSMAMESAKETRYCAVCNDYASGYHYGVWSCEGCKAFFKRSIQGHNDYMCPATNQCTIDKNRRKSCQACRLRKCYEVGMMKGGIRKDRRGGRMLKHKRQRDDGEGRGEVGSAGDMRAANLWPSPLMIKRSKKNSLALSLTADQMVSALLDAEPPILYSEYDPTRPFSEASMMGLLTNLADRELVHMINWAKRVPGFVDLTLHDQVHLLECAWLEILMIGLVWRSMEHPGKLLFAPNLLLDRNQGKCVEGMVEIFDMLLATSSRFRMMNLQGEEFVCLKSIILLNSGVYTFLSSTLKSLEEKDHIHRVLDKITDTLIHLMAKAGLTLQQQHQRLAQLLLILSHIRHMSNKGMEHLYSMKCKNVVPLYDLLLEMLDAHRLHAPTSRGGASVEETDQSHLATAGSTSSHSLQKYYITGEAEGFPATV
Sequence of Bile acid receptor (Homo sapiens) (Q96RI1 whole entry, looked up, the tested form may be a part): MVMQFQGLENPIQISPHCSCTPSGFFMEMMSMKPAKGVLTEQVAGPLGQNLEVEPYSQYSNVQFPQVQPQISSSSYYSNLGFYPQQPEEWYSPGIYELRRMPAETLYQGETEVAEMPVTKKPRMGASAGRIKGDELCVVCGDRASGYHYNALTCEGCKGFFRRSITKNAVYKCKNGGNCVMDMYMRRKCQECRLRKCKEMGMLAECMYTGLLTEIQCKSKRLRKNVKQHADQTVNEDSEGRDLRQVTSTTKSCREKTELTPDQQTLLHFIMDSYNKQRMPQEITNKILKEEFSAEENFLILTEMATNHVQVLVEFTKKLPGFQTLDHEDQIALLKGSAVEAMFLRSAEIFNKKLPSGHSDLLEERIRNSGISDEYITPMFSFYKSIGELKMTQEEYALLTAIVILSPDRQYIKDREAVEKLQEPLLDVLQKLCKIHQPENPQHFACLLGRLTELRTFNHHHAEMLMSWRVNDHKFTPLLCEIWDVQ
Sequence of Peroxisome proliferator-activated receptor gamma (Homo sapiens) (P37231 whole entry, looked up, the tested form may be a part): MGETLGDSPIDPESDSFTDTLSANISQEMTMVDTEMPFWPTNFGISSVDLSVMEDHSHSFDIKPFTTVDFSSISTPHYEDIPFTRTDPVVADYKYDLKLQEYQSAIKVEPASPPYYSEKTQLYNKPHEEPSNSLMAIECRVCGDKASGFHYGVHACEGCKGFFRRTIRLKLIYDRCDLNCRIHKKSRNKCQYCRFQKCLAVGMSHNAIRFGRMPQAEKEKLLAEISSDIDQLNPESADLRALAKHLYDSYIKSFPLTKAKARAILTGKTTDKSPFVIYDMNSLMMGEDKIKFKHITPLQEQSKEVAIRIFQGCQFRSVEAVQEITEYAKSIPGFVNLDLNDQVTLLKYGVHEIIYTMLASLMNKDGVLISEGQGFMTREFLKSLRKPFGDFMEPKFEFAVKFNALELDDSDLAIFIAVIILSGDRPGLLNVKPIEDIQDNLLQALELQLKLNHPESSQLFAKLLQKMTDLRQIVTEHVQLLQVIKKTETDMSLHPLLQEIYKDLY
Sequence of mouse Estrogen Receptor alpha (Era), Esr1 (gene 13982) (P19785 whole entry, looked up): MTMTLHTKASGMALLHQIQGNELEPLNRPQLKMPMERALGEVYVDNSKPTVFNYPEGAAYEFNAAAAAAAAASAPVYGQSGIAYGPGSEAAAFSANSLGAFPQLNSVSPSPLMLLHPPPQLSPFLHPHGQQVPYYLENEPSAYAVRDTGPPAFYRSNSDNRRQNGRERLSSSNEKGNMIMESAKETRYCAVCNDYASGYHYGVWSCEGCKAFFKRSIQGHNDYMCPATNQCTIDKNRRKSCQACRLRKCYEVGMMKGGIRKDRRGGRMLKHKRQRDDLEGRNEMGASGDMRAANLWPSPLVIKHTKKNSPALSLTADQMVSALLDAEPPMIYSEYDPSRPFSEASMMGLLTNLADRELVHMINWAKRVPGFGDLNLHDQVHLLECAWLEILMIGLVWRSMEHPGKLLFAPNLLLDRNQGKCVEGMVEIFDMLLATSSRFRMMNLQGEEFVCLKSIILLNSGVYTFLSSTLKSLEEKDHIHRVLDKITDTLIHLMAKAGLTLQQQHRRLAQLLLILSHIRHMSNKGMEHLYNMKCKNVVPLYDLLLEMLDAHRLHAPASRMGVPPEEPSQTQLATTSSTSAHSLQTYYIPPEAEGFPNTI

COc1cc(C(C)C)c2c(c1)S(=O)(=O)N(COc1cc(=O)n3cccc(OCCN4CCCCC4)c3n1)C2=O
active: [4] 19.3 µM | [5] 3.02 µM and 4 µM | [6] 2.9 µM
inactive: [1] | [2] | [3] | [6] | [7] | [8] | [9]

CCCCN1C(=O)[C@@H]([C@H](O)C2CCCCC2)NC(=O)C12CCN(Cc1ccc(Oc3ccc(C(=O)O)cc3)cc1)CC2
not listed: [1] | [3] | [4] | [12]
inactive: all other assays above

OCc1ccccc1
not listed: [3] | [4] | [12]
inactive: all other assays above

O=C(O)c1cccc(C[C@@H]2COc3ccc(OCc4nc5cc(F)ccc5s4)cc3[C@@H]2O)c1
inactive: [12] | [10] | [2] | [5] | [6] | [9]

CCCCOC(=O)c1ccccc1
inactive: [1] | [2] | [5] | [6] | [7] | [8] | [9]

CCCc1ccccc1
not listed: [1] | [3] | [4] | [12]
inactive: all other assays above

O=S(=O)(O)c1ccc(N=Nc2c(O)ccc3cc(S(=O)(=O)O)ccc23)cc1
inactive: [11] | [2] | [4] | [5] | [6] | [9]

NNC(=O)c1ccncc1
inactive: [10] | [2] | [5] | [6] | [7] | [8] | [9]

OC(Cn1cncn1)(Cn1cncn1)c1ccc(F)cc1F
inactive: [10] | [2] | [5] | [6] | [7] | [8] | [9]

NC(=O)NN=Cc1ccc([N+](=O)[O-])o1
not listed: [1] | [3] | [4] | [12]
inactive: all other assays above

O=c1[nH]cnc2c1ncn2[C@H]1CC[C@@H](CO)O1
inactive: [2] | [5] | [6] | [7] | [8] | [9]
